High-throughput results deposited in PubChem BioAssay by Buhrlage Lab, Dana-Farber Cancer Institute and Novartis Institutes for BioMedical Research (Cambridge, Mass).
USP28 inh = inhibitors of human USP28 deubiquitinase. Q96RU2. purified USP28, Ub-rhodamine cleavage fluorescence, 30 min. inhibition, % at 25 µM. actives 3% (n = 47,000)
USP30 block = inhibitors of human USP30 deubiquitinase; inhibition, % at 25 µM; AID 1645860; Q70CQ3; actives 5.3% (n = 47,000); purified USP30, Ub-rhodamine cleavage fluorescence
USP17 block = inhibitors of human USP17 deubiquitinase | AID 1645855 | A8MUK1 | actives 6.5% (n = 47,000) | inhibition, % at 50 µM | purified USP17, Ub-rhodamine cleavage fluorescence, 3 h
USP8 block = blocks human USP8 ubiquitin-rhodamine cleavage | P40818 | actives 4.2% (n = 47,000) | AID 1645853 | inhibition, % at 20 µM | purified USP8, Ub-rhodamine cleavage fluorescence, 30 min
Target sequence (P40818 whole entry, looked up): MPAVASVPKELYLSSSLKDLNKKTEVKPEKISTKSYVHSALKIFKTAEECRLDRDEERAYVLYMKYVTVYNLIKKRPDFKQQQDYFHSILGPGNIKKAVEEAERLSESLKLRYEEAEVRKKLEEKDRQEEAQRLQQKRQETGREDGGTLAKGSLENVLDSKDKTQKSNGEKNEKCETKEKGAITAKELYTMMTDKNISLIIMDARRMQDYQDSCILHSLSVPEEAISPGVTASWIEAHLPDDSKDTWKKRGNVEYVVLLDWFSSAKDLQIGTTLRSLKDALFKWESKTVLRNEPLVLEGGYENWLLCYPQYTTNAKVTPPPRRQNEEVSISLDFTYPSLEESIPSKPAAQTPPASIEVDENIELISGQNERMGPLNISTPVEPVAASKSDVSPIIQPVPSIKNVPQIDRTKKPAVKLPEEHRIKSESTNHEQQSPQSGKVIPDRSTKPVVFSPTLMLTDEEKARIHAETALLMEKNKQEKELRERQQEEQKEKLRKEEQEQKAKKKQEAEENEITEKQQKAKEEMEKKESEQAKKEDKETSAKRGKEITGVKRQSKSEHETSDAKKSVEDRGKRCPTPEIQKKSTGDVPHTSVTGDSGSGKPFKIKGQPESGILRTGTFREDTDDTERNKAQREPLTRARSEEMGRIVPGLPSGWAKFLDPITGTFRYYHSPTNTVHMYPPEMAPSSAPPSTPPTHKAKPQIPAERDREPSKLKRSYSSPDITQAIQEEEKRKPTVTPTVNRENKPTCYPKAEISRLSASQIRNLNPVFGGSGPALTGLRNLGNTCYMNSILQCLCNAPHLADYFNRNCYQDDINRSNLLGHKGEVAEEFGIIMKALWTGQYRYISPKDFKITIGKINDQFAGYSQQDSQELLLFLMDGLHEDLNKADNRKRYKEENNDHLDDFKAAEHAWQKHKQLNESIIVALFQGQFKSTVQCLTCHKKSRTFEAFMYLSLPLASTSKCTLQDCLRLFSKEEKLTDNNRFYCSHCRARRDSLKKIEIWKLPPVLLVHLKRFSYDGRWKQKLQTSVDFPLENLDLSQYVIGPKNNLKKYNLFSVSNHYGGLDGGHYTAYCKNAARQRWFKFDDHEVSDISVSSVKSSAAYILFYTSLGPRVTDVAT
The depositor's hits bear a star; i = inactive; . = not tested or not shown. An excerpt weighted towards active compounds, which were near 13% of everything screened. No stated cut-off is given here; in the data, active means inhibition above about 30%; inactive means the rest.

SMILES	USP28 inh	USP30 block	USP17 block	USP8 block
COc1cc(NC(=O)c2ccc(-c3cncnc3)nc2)cc(OC)c1	-22.8	i	-57.3	-19.6
CCC(=O)NNC(=O)c1c(O)c2ccccc2n(CC)c1=O	-0.1	7.0	8.9	50.8*
Nc1nccc(-c2cc(-c3cccc(C(F)(F)F)c3)no2)n1	.	.	25.9	2.0
COc1ccc2c(c1)c(N1CCCC1=O)c(C(=O)NCc1ccccc1F)n2C	1.7	-5.5	-1.4	-3.2
CCc1nccn1Cc1noc(-c2ccc(C)c(C)c2)n1	38.6*	-3.1	-0.1	3.4
COc1ccc(OC)c(NC(=O)C2=C(C)Nc3ncnn3C2c2cccc(OC)c2OCc2ccccc2)c1 (configuration not stated)	-8.1	-17.5	.	-25.0
O=C(NCc1ccccc1)C1CCN(S(=O)(=O)c2ccc3c(c2)OCCCO3)CC1	10.0	15.9	6.0	9.4
O=C(NCc1ccccn1)C1CCN(c2cncnc2N2CCCCC2)CC1	40.6*	-28.7	-15.7	-12.3
Cc1cc(=O)n(CC(=O)NCc2ccccc2)c(N2CCCCC2)n1	-0.4	7.4	-4.9	3.2
CC(=O)c1cccc(NC(=O)c2cccnc2-c2nc3ccccc3s2)c1	-14.0	6.7	0.0	-15.9
O=C(NC1CC1)c1cc(-c2ccco2)nc2onc(-c3ccccc3)c12	-9.1	-131.3	31.4*	1.4
O=C(Nc1nc2ccccc2s1)c1ccc2c(c1)C(=O)N(Cc1cccnc1)C2=O	-3.3	24.0	58.4*	5.4
CC(C)OCCCNC(=O)c1ccc2c(=O)nc3c(-c4ccccc4)n[nH]n3c2c1	15.1	-26.6	0.0	-20.8
COc1ccc(N2CCN(C(=O)c3csc4c3CCC(C(C)(C)C)C4)CC2)cc1 (configuration not stated)	3.3	-16.0	21.6	70.4*
COc1ccc(N2CCN(C(=O)CC(c3ccccc3C)n3cccc3)CC2)cc1 (configuration not stated)	0.9	-19.4	11.1	-9.8
CN1CCOc2ccc(S(=O)(=O)Nc3ccccc3F)cc21	6.7	7.1	3.7	-0.6
Cc1ccc2oc3c(c(=O)c2c1)C(c1ccc(OCc2ccccc2)cc1)N(c1cc(C)on1)C3=O (configuration not stated)	-10.6	-2.9	1.6	-3.4
CC(C)CC(NC(=O)c1ccccn1)c1nc2ccccc2[nH]1 (configuration not stated)	-25.7	-66.0	-25.8	-13.3
Cc1ccsc1C1CCCCCN1S(=O)(=O)c1cc(F)ccc1F (configuration not stated)	-4.2	-2.5	6.2	6.7
O=C1CC(c2ccco2)Cc2[nH]c(=O)c(C(=O)Nc3ccc(Cl)cc3)cc21 (configuration not stated)	34.7*	-36.5	59.5*	-16.3
COc1ccc(NC(=O)Cn2cc(C(=O)c3ccc(Cl)cc3)c(=O)c3cc(F)ccc32)cc1	19.2	39.1*	31.1*	15.7
O=C(CCc1nnc2ccc(N3CCCC3)nn12)NCC1CCCO1 (configuration not stated)	3.8	10.6	4.8	12.2
Cc1ccc(Cl)cc1NC(=O)CSc1nc2cn(C)nc2c(=O)n1CC1CC1	28.2	54.3*	67.7*	61.2*
CC(C)n1c(=O)c(NCc2ccc(F)cc2F)nc2ccncc21	.	.	-18.2	-21.8
O=C(Nc1ccc(-c2noc(CCc3ccccc3)n2)cc1)c1ccccc1F	8.8	0.9	9.9	7.5
SMILES	USP28 inh	USP30 block	USP17 block	USP8 block
O=C(Nc1cccc(-c2noc(C3CC3)n2)c1)C1CC(=O)N(c2ccccc2)C1 (configuration not stated)	-4.3	-3.2	40.4*	35.7*
Cc1nn(C)cc1S(=O)(=O)Nc1cnn(Cc2cccc3ccccc23)c1	-0.7	-9.9	30.0	85.9*
Cc1ccc(C)c(NC(=O)C[n+]2cc(-c3ccc(F)cc3)n3c2CCC3)c1	8.8	6.9	5.5	10.7
c1ccc(CCN2CCn3c(nc4ccccc43)C2)cc1	-226.2	i	-156.2	-96.4
COc1cccc(NC(=O)CCc2c(C)nc3c(c2C)c(=O)n(C)c(=O)n3C)c1	37.1*	35.0*	14.2	18.5
Cc1cc(CSc2ncccc2C(=O)Nc2ccnn2Cc2ccco2)no1	-17.4	-36.1	-23.2	-45.7
Cc1cc(C(=O)N2CCCCC2)c2c(=O)n(Cc3cccc(F)c3)c(=O)n(C)c2n1	-11.0	-11.3	-9.2	-6.5
Cc1ccc(NC(=O)c2cc(-c3cccnc3)n(-c3ccc(F)cc3)n2)nc1	8.3	-4.0	-13.5	-7.2
Cn1cc(-c2cnc3n2CCC32CCN(S(=O)(=O)c3cccc(C#N)c3)CC2)cn1	-89.4	-17.2	-29.6	-80.3
COc1ccc(C(C)=O)cc1CC(=O)Nc1nc2ccccc2[nH]1	23.6	21.2	59.2*	28.1
O=C(NCc1cccc(Cl)c1)c1noc2c1CCc1sccc1-2	15.0	24.1	21.1	25.8
Cc1ccc(S(=O)(=O)Nc2ccc3[nH]cc(Cl)c3c2)cc1	44.3*	38.5*	48.9*	41.7*
Cc1cc(N2CCCCC2)nc2ccc(NC(=O)c3ccco3)cc12	-3.5	-66.7	-26.5	58.1*
Cc1ccc(CN2CCc3nc4cc(C5CC5)[nH]n4c(=O)c3C2)s1	15.3	32.1*	0.4	-94.9
COCCn1c(SCC(=O)Nc2ccc(OC)cc2)nnc1-c1c[nH]c2ccccc12	-0.5	-1.3	8.6	3.7
O=C(CSCc1ccccc1)Nc1c(-c2cccs2)nc2ccccn12	0.3	-3.3	-5.8	0.7
CC(=O)/C=C/C1(O)C(C)=CC(=O)CC1(C)C (configuration not stated)	5.6	32.7*	10.5	-4.6
O=C1NCCCn2cc(S(=O)(=O)N3CCN(Cc4ccccc4)CC3)cc21	1.0	-17.7	-9.8	-18.0
Nc1c(C(=O)NCc2ccc3c(c2)OCO3)nnn1Cc1ccc(Br)cc1F	40.3*	75.4*	.	82.6*
NS(=O)(=O)c1ccc(CNC(=O)c2ccc(Cl)c(S(=O)(=O)Nc3ccc(F)cc3)c2)cc1	-5.3	-14.9	-12.6	-31.9
CCOC(=O)c1ccc(NC(=O)Cn2c(=O)n(-c3ccc(CC(=O)NCc4ccco4)cc3)c(=O)c3ccccc32)cc1	13.7	7.0	21.0	58.3*
O=C(OCC(=O)N1CCCc2ccccc21)c1c(F)cccc1Cl	23.7	30.8*	9.9	-90.5
Cc1ccc(-c2c(NC(=O)c3cccs3)n(C)c3ccccc3c2=O)cc1	13.6	27.3	22.3	31.7*
COc1ccc(/C(C#N)=C\c2ccc3c(c2)OCO3)cc1	33.4*	34.6*	28.7	30.1*
Cc1nc(Nc2ccc(Oc3ccccc3)cc2)cc(-c2ccncc2)n1	7.5	-20.7	-3.4	-4.9
Cc1cc(=O)oc2cc(NC(=O)c3ccc(-n4cnnn4)cc3)ccc12	2.8	27.2	43.6*	36.0*
CCOC(=O)Cc1ccc(NC(=O)N2CCCC2c2ccco2)cc1 (configuration not stated)	8.4	5.8	3.4	13.4
C/C1=C/C=C/[C@H](C)[C@H](O)[C@@H](C)[C@@H](O)[C@@H](C)[C@H](O)[C@H](C)[C@@H](O)[C@@H](C)/C=C(/C)C(=O)c2c(O)c(C)cc3c2C(=O)C=C(NC1=O)C3=O	-6.3	-62.0	50.5*	-46.0
